# From PubChem BioAssay AID651702 (NMMLSC, 2012)
# Among all 360,000 compounds or so, about 2,400 (0.67%) were called active. The sample holds actives, similar compounds and a random draw of the others, so the mix is not that of the screen. Values without a mark were called inactive.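 Rule for the calls: active = inhibition above about 55% (limit read from the data); inconclusive = no clear call, values can overlap the other calls; inactive = the rest.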
# Experiment: LAMP-1 surface exposure blockers, TALL-104 cells – cell-based, flow cytometry, MLPCN library, primary screen (AID 651702)
# Conditions: TALL-104 LAMP-1 surface exposure, at 10 µM, active compounds read high, cells stimulated with thapsigargin and PMA
row,Structure (SMILES),inhibition
1,Cc1ccc(NC(=O)CN2CCCCC2)c2c1CC(C)(C)O2,-0.4%
2,Cc1cccc(C(=O)NNC(=O)CSc2nnc(C(C)C)n2C)c1,-2.9%
3,COc1ccc(NC(=O)C(C)SCc2ccccc2)cc1 (stereo unspecified),-0.5%
4,CN(C(=O)c1cccc(NC(=O)Cc2ccc(NC(=O)C3CCCN(C(=O)C4CCCC4)C3)cc2)c1)C1CCC1 (stereo unspecified),-0.4%
5,O=C(CCn1nnc2ccccc21)OCC(=O)c1ccc([N+](=O)[O-])cc1,-4.6%
6,COc1ccc(OC)c(CN2C(=O)CCC2(C)c2nnnn2Cc2ccccc2)c1 (stereo unspecified),-8.5%
7,COc1ccc(S(=O)(=O)N2CCN(CC(=O)N3CCNC3=O)CC2)cc1OC,-0.1%
8,Cc1ccccc1NC(=S)N(CCCN1CCOCC1)Cc1cccs1,5.8%
9,COc1ccc(NC(=O)Cn2ncn3c(cc4ccccc43)c2=O)c(OC)c1OC,-1.7%
10,O=C(NCC1CCCO1)C1CCN(C2CCN(C(=O)C3CCCCC3)CC2)CC1 (stereo unspecified),1.8%
11,Cc1ccccc1C(OCC(O)CN1CCCCC1CCO)c1ccccc1 (stereo unspecified),-0.9%
12,COc1cccc(Nc2ncccc2C(=O)O)c1,-1.7%
13,COc1cccc(CNc2nc(C(F)(F)F)nc3ccccc23)c1,65.7% (active)
14,CCOC(=O)C1(CCOc2ccccc2)CCN(C(=O)c2cncs2)CC1,-0.8%
15,CN(C(=O)CN1CCN(c2cc(-c3ccc(OCc4ccccc4)cc3)ncn2)CC1)c1ccccc1,-3.7%
16,Cc1ccc(NC(=O)c2cc(-c3ccc(C)o3)nc3ccccc23)nc1,71.4% (active)
17,COc1ccccc1-c1nc(C(F)(F)F)c(OC)o1,1.1%
18,OCCn1c(-c2ccccc2)csc1=Nc1ccccc1,-1.3%
19,C[N+](C)(C)CCNC(=O)c1c[nH]c2ccccc12,-7.5%
20,Cn1c(=O)c([N+](=O)[O-])c(Oc2ccccc2)c2ccccc21,-0.7%
21,COc1ccc(S(=O)(=O)NCC(c2ccco2)N2CCOCC2)cc1 (stereo unspecified),-1.5%
22,CC1=NOC(=O)/C1=C\c1ccccc1,-7.3%
23,CN(c1ccccc1)S(=O)(=O)c1ccc(C(=O)NCCc2ccccc2)cc1,70.8% (active)

row,Structure (SMILES),inhibition
1,CCCCNC(=O)C(C)N(CCN(C)C)C(=O)CCCN1C(=O)NC(c2ccc(Cl)cc2)C(C(=O)OCc2ccccc2)=C1C (stereo unspecified),65.1% (active)
2,O=C(NCc1ccc(F)cc1)C(c1ccccc1)N(C(=O)c1csnn1)C1CC1 (stereo unspecified),-3.2%
3,O=C(NC1=CC(=O)c2ccccc2C1=O)c1ccccc1,108% (active)
4,Cc1cnc(C(=O)OCc2c(C)cc(C(C)(C)C)cc2C)cn1,63.8% (active)
5,CC(NC(=O)CN(C)S(=O)(=O)c1ccc(F)cc1)C1CC2CCC1C2 (stereo unspecified),0.1%
6,CCCCCNC(=O)C(c1ccc(OC)cc1)n1c(=O)c(-c2ccccc2)nc2ccccc21 (stereo unspecified),5.5%
7,OC(COCC1COc2ccccc2O1)CN1CCN(c2ccc(F)cc2)CC1 (stereo unspecified),-15.5%
8,O=C(Cn1ncc2c3ccccc3n(Cc3ccccc3)c2c1=O)NCCCN1CCOCC1,0.7%
9,Cc1ccc(C)c(S(=O)(=O)N2CCN(c3ncnc4sccc34)CC2)c1,-10.6%
10,Cc1cc2nc3n(c2cc1C)CC1CC(C(=O)NCCC(C)C)N(C)C31 (stereo unspecified),-4.6%
11,O=C(Nc1ccc(C(=O)O)cc1)/C(=C\c1ccccc1)NC(=O)c1ccc(Br)cc1,9.3%
12,Cc1c(CN2CCC(CO)(CCOc3ccccc3)CC2)[nH]c2ccc(Cl)cc12,64.1% (active)
13,COc1ccc(C2(c3ccc(OC)cc3)NC(=O)N(CC(=O)Nc3cc(C)on3)C2=O)cc1,5.1%
14,CCCCNC(=O)C(C)N(CCN(C)C)C(=O)CCCCCN1C(=O)NC(c2ccc(Cl)cc2)C(C(=O)OCc2ccccc2)=C1C (stereo unspecified),61.8% (active)
15,CCCCn1nnnc1C1(C)CCC(=O)N1Cc1ccc(OC)c(OC)c1 (stereo unspecified),-1.7%
16,COC(=O)[C@H](C)[C@H]1C[C@]1(C)[C@H](NC(=O)OCc1ccccc1)c1ccccc1,5.6%
17,CCOc1ccc(Cl)cc1-c1cc(C(=O)NCc2cccs2)[nH]n1,66.5% (active)
18,COc1ccc(CC(NC(C)=O)C(=O)NC2CCN(C(=O)c3ccc(Cl)cc3)CC2)cc1 (stereo unspecified),-6.3%
19,CN(C)C(CNC(=O)c1ccc(OCc2cn3ccccc3n2)cc1)c1ccco1 (stereo unspecified),-4.3%
20,COc1ccccc1CCNC(=O)c1c(C)nn(CC(C)C)c1Cl,-1.6%
21,CCc1ccc(NC(=O)CS(=O)CC(=O)NCCCc2ccccc2)cc1 (stereo unspecified),-1.4%
22,Cc1c(C(C)(C)O)[nH]c2ccc(C#N)cc12,2.3%
23,CN1CCN(C2Cc3ccc(Cl)cc3Sc3ccc(F)cc32)CC1 (stereo unspecified),63.7% (active)
